# PLK1 PBD inh: Plk1 (human) PBD binding inhibition. Plk1 PBD phosphopeptide binding, fluorescence polarization. 97,000 tested, 0.13% active. inhibition, %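 (tested at about 20 µM)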. P53350. AID 693; in the data active = inhibition above about 34%, passing the limit was not always enough
# CYP2C9 inhib: human CYP2C9 inhibition | P11712 | CYP2C9 Supersomes, luciferin-H conversion, luminescence | AID 777 | inhibition, % at 5 µM | 96,000 tested, 20% active;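 active = blocking of liver enzyme CYP2C9 beyond about 50% at 5 µM, limit read from the data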
# CYP2C9 act: CYP2C9 (human) activation | activation factor at 5 µM | recombinant CYP2C9, luciferin-H conversion, luminescence; hits give high values; factor 1 = untreated enzyme, 0 = blocked | 96,000 tested, 1.4% active;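 active = activation factor of 2 or more for CYP2C9 at a 5 µM dose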;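 note: 0 = sulfaphenazole-blocked wells and 1 = vehicle-only wells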
# PLK1 kinase inh: blocks human PLK1 kinase activity. P53350. recombinant PLK1 kinase, TR-FRET peptide phosphorylation. inhibition, % at 10 µM. 97,000 tested, 0.53% active. AID 619;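 active = inhibition of 50% or more in the single-concentration screen; inactive = inhibition below 50%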;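 note: 0% = DMSO max control and 100% = H-89 dihydrochloride min control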
# CYP2C19 act: cytochrome P450 2C19 (human) activation. P33261. recombinant CYP2C19, luciferin-H EGE luminescence; hits give high values; 0 = fully inhibited enzyme, 1 = untreated enzyme. activation factor at 5 µM. 96,000 tested, under 10 active;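 active = activation factor of at least 2 at 5 µM in the primary screen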;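 note: 0 = wells with 2.5 mM tranylcypromine and 1 = vehicle-only wells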
# Target sequence (P33261 whole entry, looked up): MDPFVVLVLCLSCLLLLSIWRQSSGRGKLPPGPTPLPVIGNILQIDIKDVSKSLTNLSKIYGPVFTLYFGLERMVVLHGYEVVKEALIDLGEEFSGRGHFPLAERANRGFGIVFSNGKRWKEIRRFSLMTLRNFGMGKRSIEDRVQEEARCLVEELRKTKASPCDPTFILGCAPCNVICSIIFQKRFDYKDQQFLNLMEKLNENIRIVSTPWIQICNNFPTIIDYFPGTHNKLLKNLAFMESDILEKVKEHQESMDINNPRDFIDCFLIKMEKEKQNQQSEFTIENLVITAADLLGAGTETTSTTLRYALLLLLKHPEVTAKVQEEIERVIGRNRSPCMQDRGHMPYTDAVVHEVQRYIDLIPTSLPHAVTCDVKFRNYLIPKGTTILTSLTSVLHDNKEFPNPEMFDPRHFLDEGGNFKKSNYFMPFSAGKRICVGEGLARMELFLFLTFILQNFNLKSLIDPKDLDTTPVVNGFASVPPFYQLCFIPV
# CYP2C19 inh: blocks human cytochrome P450 2C19; P33261; CYP2C19 Supersomes, luciferin-H EGE luminescence, 30 min; AID 778; 96,000 tested, 21% active; inhibition, % at 5 µM;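 active = CYP2C19 inhibition above a set limit at 5 µM in the primary screen, cut at about 50% in these data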;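 note: plate controls were negative control wells for no effect and 2.5 mM tranylcypromine positive control for full effect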
# * marks the source's active call; other numbers are inactive results; / = no result given. A selection: hits, their analogues and other compounds. The true share with any hit is near 28%.
SMILES,PLK1 PBD inh,CYP2C9 inhib,CYP2C9 act,PLK1 kinase inh,CYP2C19 act,CYP2C19 inh
Cc1ccc(SCc2nc(-c3ccccn3)no2)cc1,-4,52*,0.5,3,0.1,86*
c1ccc(N2CCN(c3nc(-c4ccccn4)nc4ccccc34)CC2)cc1,-8,59*,0.4,0,0.7,32
Cc1ccc(C)c(S(=O)(=O)C(C#N)c2nc3ccccc3nc2N2CCCC2)c1 (stereo not given),18,7,0.9,-9,1,-1
O=C(CSc1nncs1)Nc1ccc2c(c1)OCCO2,3,-6,1.1,-3,1.1,-5
O=C(CNC(=O)c1ccco1)OCc1ccc(Cl)cc1,-14,19,0.8,-5,0.2,82*
CN1CCN(C(=O)c2cc3c(n(-c4ccccc4)c2=O)CC(C)(C)CC3=O)CC1,-4,-9,1.1,-6,1.2,-17
NC(=O)c1c(NC(=O)CN2CCCC2)sc2c1CCCC2,-3,32,0.7,-1,1,4
N#Cc1cc2sc3nc4ccccc4n3c2cc1C#N,-10,9,0.9,-8,1.1,-12
Cc1ccc(C(=O)c2cc(C)sc2NC(=O)CN2CCN(C(=O)c3ccco3)CC2)cc1,-19,43,0.6,2,0.6,43
CCOC(=O)c1c(C)[nH]c(C(=O)COC(=O)c2ccccn2)c1C,-8,56*,0.4,4,0.7,34
Cc1ccc(S(=O)(=O)NNC(=O)c2sc3nc(C)cc(C)c3c2-n2cccc2)cc1,19,99*,0,-9,0.2,81*
COc1cc(NC(=O)c2cc(C3CC3)on2)c(OC)cc1Cl,20,1,1,-3,0.9,9
C/C(=N\Nc1nc2c(s1)CCCC2)c1ccc(Cl)cc1,-9,18,0.8,-9,0.8,17
CCOc1cccc(NCc2cc3c(C(C)(C)C)nn(-c4ccccc4)c3[nH]c2=O)c1,10,75*,0.3,-15,0.8,23
CC(C)OC(=O)NCN1C(=O)C2C3C=CC(C3)C2C1=O (stereo not given),2,-5,1,-1,1,-2
COc1ccc(CCCc2nnc(SCC(=O)Nc3cc(C)ccc3C)o2)cc1,-2,63*,0.4,-7,0.5,46
CCC(C)(C)NC(=O)C(c1ccc(C)cc1)N(Cc1ccco1)C(=O)CCC(=O)Nc1nccs1 (stereo not given),-11,8,0.9,-2,1.1,-6
CSc1ccc(S(=O)(=O)N2CCN(Cc3ccc4c(c3)OCO4)CC2)cc1,/,42,0.6,/,0.7,26
O=S(=O)(c1ccccc1)N(CC(O)Cn1c2ccccc2c2ccccc21)c1ccccc1 (stereo not given),-15,79*,0.2,-7,0.5,50
COc1cc(NC(=O)c2cc(C(C)C)on2)c(OC)cc1Cl,0,7,0.9,-5,0.9,10
CCS(=O)(=O)N1CCCC(c2nc(-c3cccc(OC)c3)no2)C1 (stereo not given),-1,17,0.8,-11,0.7,28
c1ccc(OCc2nn3c(Cn4cnc5ccccc54)nnc3s2)cc1,-50,10,0.9,-16,0.8,22
Cc1cccc(Oc2ccc(N)cc2)c1,-18,29,0.7,-7,0.2,84*
CC(C)C12CN3CC(C(C)C)(CN(C1)C3c1ccccc1O)C2=O (stereo not given),-18,90*,0.1,2,0.1,91*
Cn1c(SCc2ccccc2Cl)nc2ccccc21,-29,-28,1.3,-10,0.3,73*
SMILES,PLK1 PBD inh,CYP2C9 inhib,CYP2C9 act,PLK1 kinase inh,CYP2C19 act,CYP2C19 inh
COc1ccc(OC)c(S(=O)(=O)N(C)CC(=O)Nc2ccc3c(c2)OCCO3)c1,-5,75*,0.2,-13,0.7,27
COc1ccccc1CNc1n[nH]c(NCc2ccccc2OC)n1,-23,-47,1.5,-6,1.1,-8
CN(C(=O)c1ccc(Cl)c(S(=O)(=O)N2CCOCC2)c1)c1ccccc1C(=O)O,19,7,0.9,-7,1.1,-8
CC1CN(C(=O)N(C)C)CCN1C(=O)N(C)C (stereo not given),/,8,0.9,/,0.9,11
Oc1ccccc1-c1nc(N2CCN(Cc3ccccc3)CC2)c2ccccc2n1,-12,74*,0.3,-22,0.3,65*
Cn1c(=O)c(=O)n(C)c2cc(S(=O)(=O)N3CCCCCC3)ccc21,8,5,1,-2,1,2
CC(=O)NCC(=O)OCC(=O)c1ccc(C)c(C)c1,0,-13,1.1,-10,0.8,20
COc1cc(-c2nnc(SCC(=O)Nc3ccc4c(c3)OCCO4)o2)cc(OC)c1OC,1,75*,0.2,-17,0.8,21
CC1Cc2ccccc2N1C(=O)C1CCN(S(=O)(=O)c2cccs2)CC1 (stereo not given),11,7,0.9,-2,0.8,15
O=C1Nc2ccc(S(=O)(=O)NCCC3=CCCCC3)c3cccc1c23,11,37,0.6,-6,0.4,61*
Cc1csc(NC(=O)CSc2nc3sc(C)c(C)c3c(=O)[nH]2)n1,-12,86*,0.1,50,0.9,12
O=C(CN1C(=O)CC(c2ccccc2)=Nc2ccccc21)NCc1ccccc1,-11,/,/,-11,/,/
O=C(Nc1ccc2c(c1)OCO2)N1CCN(c2ncc(C(F)(F)F)cc2Cl)CC1,7,23,0.8,-13,0.8,18
COc1ccc(CN=Cc2c(C(F)(F)F)[nH][nH]c2=O)cc1,-11,13,0.9,2,0.9,11
O=C(CN1CCN(c2ccccn2)CC1)Nc1ccc(Cl)c(C(F)(F)F)c1,-1,5,0.9,-13,1,4
CCCCc1c(O)nc(SCCN(C)C)n(-c2ccccc2)c1=O,-23,7,0.9,-13,1,-1
O=C(Nc1cccc(-c2nnn(CC(=O)N3CCc4ccccc4C3)n2)c1)C1CCC1,-14,47,0.5,-2,0.2,84*
Cc1ccccc1N1C(=O)CC(Sc2nnc(-c3ccccc3)o2)C1=O (stereo not given),9,36,0.6,-3,0.6,41
O=C(NCc1ccc2c(c1)OCO2)C1CCCN(S(=O)(=O)c2cccc3nonc23)C1 (stereo not given),-9,64*,0.4,-36,0.9,14
Cn1cc(/C=N/n2cnc3scc(-c4ccc(Cl)cc4)c3c2=O)c2ccccc21,5,41,0.6,-6,0.6,36
CCCOc1ccccc1N/C(=N/c1nc(C)cc(C)n1)NC(=O)COc1ccc(OC)cc1,-16,92*,0.1,-2,0.1,90*
CCSc1c(-c2ccccc2)nc2c(C)cccc2c1C(=O)O,-14,78*,0.2,-17,1,-1
Cc1cc(O)c(C(C)C)cc1NC1=NS(=O)(=O)c2ccccc21,21,22,0.8,-5,0.9,10
Cc1oc(-c2ccccc2F)nc1CS(=O)CC(=O)NCc1ccc2c(c1)OCO2 (stereo not given),-15,53*,0.5,-21,0.4,62*
CC1CCCCN1C(=O)Cn1c(=O)n(C2CCCCC2)c(=O)c2ccccc21 (stereo not given),2,30,0.7,-9,0.9,5
